Most compounds without a hit are left out; they make up all but 3.8% or so of the library.
KAT2A inh: blocks human GCN5L2 histone acetyltransferase. Q92830. GCN5L2 HAT assay, ThioGlo1 CoA-SH fluorescence. Potency, µM (highest dose often 58.9 µM), usual class: inhibitors. 390,000 compounds, 0.21% hits
Target sequence (Q92830 whole entry, looked up): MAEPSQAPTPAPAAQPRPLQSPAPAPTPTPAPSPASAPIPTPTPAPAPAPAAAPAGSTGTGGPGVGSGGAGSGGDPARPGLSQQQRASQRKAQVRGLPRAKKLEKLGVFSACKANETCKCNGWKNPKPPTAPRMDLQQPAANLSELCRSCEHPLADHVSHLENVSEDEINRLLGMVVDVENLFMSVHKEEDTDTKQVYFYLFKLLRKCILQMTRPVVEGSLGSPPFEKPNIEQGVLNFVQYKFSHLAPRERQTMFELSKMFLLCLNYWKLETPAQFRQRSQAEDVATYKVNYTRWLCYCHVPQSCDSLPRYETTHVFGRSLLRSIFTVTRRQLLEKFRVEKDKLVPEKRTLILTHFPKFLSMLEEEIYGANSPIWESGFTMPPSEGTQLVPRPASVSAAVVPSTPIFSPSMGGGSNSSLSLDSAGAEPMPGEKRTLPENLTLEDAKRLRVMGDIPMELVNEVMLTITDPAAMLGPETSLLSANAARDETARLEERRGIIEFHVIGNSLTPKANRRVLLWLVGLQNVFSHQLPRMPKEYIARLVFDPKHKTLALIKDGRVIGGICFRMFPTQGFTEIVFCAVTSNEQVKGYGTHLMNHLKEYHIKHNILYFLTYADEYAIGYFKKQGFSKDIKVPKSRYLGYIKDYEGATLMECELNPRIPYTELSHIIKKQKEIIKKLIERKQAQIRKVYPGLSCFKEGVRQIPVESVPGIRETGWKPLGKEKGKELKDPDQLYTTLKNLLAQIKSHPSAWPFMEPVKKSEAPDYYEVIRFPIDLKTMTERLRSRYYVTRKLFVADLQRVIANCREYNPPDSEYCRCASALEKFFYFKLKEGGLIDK
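Enzyme at 20nM final was mixed with library compounds for 15 min at room temperature. Peptide H3(1-25) at 75uM, acetyl-CoA at 70uM and ThioGlo1 at 50uM were then added. Plates were read immediately and after 20 min (Ex340nm/Em540nm).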
Sfp PPTase inh: Sfp phosphopantetheinyl transferase inhibition; 310,000 compounds, 3.5% hits; Potency, µM, most hits filed as inhibitors; Q9F4F7; Biochemical Sfp PPTase activity, qHTS;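 further: the enzyme is Sfp with the accession as filed and its product quenches rhodamine fluorescence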
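Compounds were incubated with enzyme (final 15 nM) for 15 min at room temperature before substrate addition started the reaction. Fluorescence at 525 nm excitation, 598 nm emission was recorded immediately and after 30 minutes.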
TrxR1 inh: blocks rat thioredoxin reductase 1; O89049; recombinant rTrxR1, NADPH fluorescence consumption, selenite substrate; Potency, µM (highest dose often 114 µM), hits mostly inhibitors; 390,000 compounds, 1% hits; AID 588453; further: nearly all actives have a fitted effect of over 65% in size
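Rat TrxR1 (90 nM in the dispensed reagent) was pre-reduced with 400 uM NADPH for 5 min at room temperature, then incubated with compound for 15 min. After 400 uM selenite was added, NADPH fluorescence (Ex 340/Em 450 nm) was followed for 8 min.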
GLS inhibitor: inhibitors of human glutaminase (GLS); Potency, µM (titrated, usually from 45.5 µM), usual class: inhibitors; 410,000 compounds, 0.21% hits; GLS enzymatic activity, qHTS titration
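Compounds were pin-transferred onto hKGA, after which L-glutamine (1 mM solution) and a detection mix of glutamate oxidase, HRP and Amplex Red were added. Initial and 30 min RT fluorescence reads were collected.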
TrxR1 substrate: rat thioredoxin reductase 1 substrate activity; 390,000 compounds, 0.01% hits; Potency, µM (titrated, usually from 114 µM); purified TrxR1 substrate turnover, NADPH consumption readout; O89049; AID 588456; further: nearly all actives have a fitted effect of over 50% in size
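Rat TrxR1, dispensed at 90 nM, was prereduced with 400 uM NADPH (final) for 5 min at ~22 deg C, then incubated with compound 15 min before 400 uM selenite. A first-read NADPH fluorescence drop versus no-compound background flagged substrates.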
VDR inhibitor: inhibitors of human vitamin D receptor; AID 504847; 400,000 compounds, 0.93% hits; VDR-SRC2-3 peptide fluorescence polarization, 2 h; P11473; Potency, µM, hits mostly inhibitors
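Fluorescence polarization assay of small-molecule disruption of VDR binding to coregulator peptide SRC2-3. Compounds and controls pin-transferred, then read after 2 h incubation at ambient room temperature.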
Large screens that a line does not name were inactive; ! = not confirmed by another sample. The call rests on the fitted dose curve; in most records, active means well fitted curve in the direction sought with a large enough effect; inconclusive means small, poorly fitted or top-dose-only effect, or another doubt; inactive means no such curve, though single readings can be large; an effect the other way counts as inactive or inconclusive.

CCC(C)n1c(O)c(C(c2ccccn2)c2c(O)n(C(C)CC)c(=S)[nH]c2=O)c(=O)[nH]c1=S (configuration not stated)	Sfp PPTase inh 50µM, GLS inhibitor inconclusive
COc1ccc(N2C(=O)NC(=O)/C(=C\c3cn(CC(=O)N4CCOCC4)c4ccccc34)C2=O)c(OC)c1	VDR inhibitor inconclusive
Fc1ccccc1CN1CCN(c2ccc(Cl)cc2)CC1	none
COc1cccc(CN2CCN(Cc3cccc(F)c3)CC2)c1	Sfp PPTase inh inconclusive
O=C1NC(=O)N(c2ccccc2)C(=O)/C1=C\c1ccc2c3c(cccc13)CC2	Sfp PPTase inh 40µM (no result: TrxR1 inh, GLS inhibitor, TrxR1 substrate, VDR inhibitor)
S=C(S)N1CCCC1	Sfp PPTase inh 5.6µM, VDR inhibitor 20µM!
CC(C)CC(=O)NC(Oc1ccc(Cl)cc1)C(Cl)(Cl)Cl (configuration not stated)	KAT2A inh 0.708µM
S=C(c1ccc(Cl)cc1)N1CCOCC1	Sfp PPTase inh 40µM, VDR inhibitor inconclusive
C=CCN1C(=O)NC(=O)/C(=C/c2cc3c4c(c2)CCCN4CCC3)C1=O	Sfp PPTase inh inconclusive, TrxR1 inh 44.7µM
CC(C)(C)C(O)C(Cc1ccc(Cl)cc1Cl)n1cncn1 (configuration not stated)	none (no result: TrxR1 inh, GLS inhibitor, TrxR1 substrate)
O=C(O)CCn1cc(C=C2C(=O)NC(=S)NC2=O)c(-c2cc3ccccc3oc2=O)n1	Sfp PPTase inh 10µM, TrxR1 inh 7.08µM, GLS inhibitor inconclusive, VDR inhibitor inconclusive
CCOC(=O)c1ccc(N2C(=O)CC(N3CC=C(c4ccc(F)cc4)CC3)C2=O)cc1 (configuration not stated)	KAT2A inh inconclusive, Sfp PPTase inh 32µM, TrxR1 inh inconclusive
O=C(C1CCCN(c2nnc(-n3cccc3)s2)C1)N1CCC2(CC1)OCCO2 (configuration not stated)	none
Cc1cccc(N2C(=O)NC(=O)/C(=C/c3ccc(N4CCOCC4)cc3)C2=O)c1	Sfp PPTase inh 50µM, TrxR1 inh inconclusive
CC(=O)CC(c1ccccc1)c1c(O)c2ccc(O)cc2oc1=O (configuration not stated)	none (no result: TrxR1 inh, GLS inhibitor, TrxR1 substrate)
Cc1nn(C)c(C)c1P(=S)(c1c(C)nn(C)c1C)N(C)C	none
CCCc1[nH][nH]c(=O)c1C(c1ccccc1)C(C#N)C#N (configuration not stated)	TrxR1 inh inconclusive, VDR inhibitor inconclusive
Fc1ccc(Cn2nnnc2C(c2ccc(Cl)cc2)N2CC=C(c3ccc(F)cc3)CC2)cc1 (configuration not stated)	none
COc1ccccc1N1C(=O)NC(=O)/C(=C/c2ccc3c4c(cccc24)CC3)C1=O	Sfp PPTase inh 11µM, TrxR1 inh 8.9µM, VDR inhibitor 50µM
C=CCN1C(=O)NC(=O)/C(=C/c2cnc(SC)nc2)C1=O	Sfp PPTase inh 31.6µM, TrxR1 inh 14.1µM, VDR inhibitor 28.2µM
CCCN1CCO[C@@H]2c3cc(O)ccc3OC[C@@H]21	Sfp PPTase inh 56.2µM (no result: TrxR1 inh, GLS inhibitor, TrxR1 substrate)
COc1ccc(C(=O)c2c(C)n(CCN3CCOCC3)c3cc(I)ccc23)cc1	none (no result: TrxR1 inh, GLS inhibitor, TrxR1 substrate)
COc1cccc(N2C(=O)/C(=C/c3ccc(C)o3)C(=O)NC2=S)c1	Sfp PPTase inh 25µM, TrxR1 inh 25µM, GLS inhibitor inconclusive, VDR inhibitor inconclusive
C=CCN1CCc2cccc3c2[C@H]1Cc1ccc(O)c(O)c1-3	KAT2A inh inconclusive, Sfp PPTase inh 44.7µM, TrxR1 inh 20µM, GLS inhibitor inconclusive, VDR inhibitor 10µM!
CCN(CC)C(=O)c1c(C)[nH]c(=S)c(C#N)c1-c1ccco1	Sfp PPTase inh 1µM, TrxR1 inh inconclusive, GLS inhibitor inconclusive, VDR inhibitor inconclusive
COc1ccc(NC(=O)CN2C3CCC2CC(O)(c2cccnc2)C3)cc1OC (configuration not stated)	VDR inhibitor inconclusive
CCCc1[nH][nH]c(=O)c1C(c1ccc(Cl)cc1)C(C#N)C#N (configuration not stated)	TrxR1 inh 3.2µM
CN(C)C(=O)Oc1ccc([N+](=O)[O-])cc1	none
Cc1ccc(/C=C2\C(=O)NC(=S)N(c3ccc(F)cc3)C2=O)o1	KAT2A inh inconclusive, Sfp PPTase inh 45µM, TrxR1 inh inconclusive, GLS inhibitor inconclusive
